Among the data in PubChem BioAssay AID827 (SRMLSC, 2007) are viability values, retold here.

Structures are written as SMILES. In all, about 140,000 compounds went through this assay and about 1,700 (1.2%) were called active. What follows is part of a selection rich in actives, with near analogues and random picks from the rest. A number with no mark means an inactive call.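 Rule for the calls: active = viability at or below a set limit, 4 SD under the median of all tested compounds (cut at about 3.7% in these data); inactive = the rest.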

This experiment is described as follows: growth suppression of PTEN-null HCT116, primary screen, cell-based, CellTiter-Glo (AID 827).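 Note: PTEN knockout HCT116 line with beta catenin targeted HCT116 as companion control.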 Conditions: 60 h, at 10 µM, stronger effect = lower value.
In the case of `Cc1cc(F)ccc1S(=O)(=O)N1CCCOC1CNC(=O)C(=O)NCCC1=CCCCC1` (stereo not drawn), the viability was 93.5%.

Regarding `COC(=O)c1cc(C(=O)N(Cc2ccccc2)c2ccccn2)cc([N+](=O)[O-])c1`, the viability was 94.2%.

For the compound `CCC(=O)Nc1ccc(C(=O)Nc2ccc3c(c2)C(=O)N(CC2CCCO2)C3=O)cc1` (stereo not drawn), the viability is 107%.

Regarding `CC(Nc1nc(N2CCCC2)nc2ccccc12)c1ccccc1` (stereo not drawn), the viability is 2.77% (active).

`Cc1nc(C)c(C(=O)Nc2cccc(C)c2C)o1`: the viability was 109%.

For the compound `CCCCCC(=O)NC(=S)NNC(=O)c1ccc([N+](=O)[O-])cc1`, the viability is 37.4%.

As to `O=C(Cc1ccccc1)Nc1cccc(C(=O)N/N=C/c2ccco2)c1`, the viability was 92.6%.

As to `O=C(CN1CCN(S(=O)(=O)c2ccc(Br)cc2)CC1)Nc1ccccc1C(=O)c1ccccc1`, the viability is 64.5%.

In the case of `Cc1ccccc1C(CC(=O)c1cccs1)C(C#N)C#N` (stereo not drawn), the viability is 3.71% (active).

In the case of `Cc1nn(Cc2ccccc2)c(C)c1C(=O)NCCN1C(=O)S/C(=C\c2ccc(F)cc2)C1=O`, the viability was 97.4%.

On to `CC(C)Nc1nnc(SCC(=O)/C=C2\N(C)c3ccccc3C2(C)C)s1`, for which the viability was 79%.

On to `CC1=CC(C)(C)Nc2ccc(OC(=O)C(Cc3ccccc3)N3C(=O)C4CCCCC4C3=O)cc21` (stereo not drawn), for which the viability was 45.7%.

With `O=C1/C(=C\c2cccnc2)CN(Cc2ccccc2)C/C1=C\c1cccnc1`, the viability is 1.06% (active).

Consider `COc1ccc(/C=C(/NC(=O)c2ccc(C)cc2)c2nc3ccccc3[nH]2)cc1OC`, for which the viability was 99.4%.

For the compound `Fc1ccccc1/C=C1\CCCC2=C1Nc1ncnn1C2c1ccccc1F` (stereo not drawn), the viability was 2.48% (active).

Take `CSc1nc2ccccc2cc1/C=C(\C#N)c1ccc(Cl)cc1Cl`: the viability is 3.51% (active).

Take `CN(Cc1ccccc1)Cc1ccccc1F`: the viability was 101%.

On to `CC(CC(=O)Nc1cc(C(F)(F)F)ccc1Cl)c1ccccc1` (stereo not drawn), for which the viability is 51.3%.

Take `NC1=NN(c2cccc(C(=O)O)c2)C(=O)C1`: the viability was 104%.

With `CC(=O)NC1C(OCc2ccccc2)OC(COC(C)=O)C(OC(C)=O)C1OC(C)=O` (stereo not drawn), the viability was 96.9%.

In the case of `O=[N+]([O-])c1cccc(S(=O)(=O)N2CCCCCC2)c1`, the viability was 86.5%.

Regarding `CSc1nc(N)c(C#N)c(-c2ccccc2Cl)c1C#N`, the viability is 86.3%.

Consider `CCOC(=O)c1c(/N=C/c2cc(C)ccc2O)sc2c1CCC2`, for which the viability was 91.9%.

Consider `CCN(CC)c1ccc(S(=O)(=O)N2CCOCC2)cc1NC(=O)CSc1cccc[n+]1[O-]`, for which the viability was 93.9%.

As to `O=C(Nc1ccccc1)/C(=C/c1ccc([N+](=O)[O-])cc1)NC(=O)c1ccccc1`, the viability was 95.2%.

`C/C(=N/NC(=O)C1COc2ccccc2O1)c1ccco1` (stereo not drawn): the viability is 96.5%.

As for `CCc1ccccc1NC(=O)CN(C)C(=O)COc1ccc(C)nc1[N+](=O)[O-]`, the viability was 95.3%.

For `CC(C)n1c(C(O)c2ccccc2)nc2ccccc21` (stereo not drawn), the viability is 101%.

Turning to `O=C(NNc1c2ccccc2nc2ccccc12)c1cc2ccccc2cc1O`, the viability is 2.39% (active).

`COc1cccc(/C=N/Nc2ncc(C(F)(F)F)cc2Cl)c1O`: the viability is 2.37% (active).

For `CC(C)CCN1C(=O)c2ccc(C(=O)Nc3cccc(S(N)(=O)=O)c3)cc2C1=O`, the viability is 88.8%.

Regarding `O=C(/C=C\c1cn(-c2ccccc2)nc1-c1cccs1)N1CCOCC1`, the viability was 67.3%.

For `CCOC(=O)c1c(C)[nH]c(=S)c(C#N)c1-c1ccccc1`, the viability was 102%.

`CCO/N=C(/C)c1c(O)cc(-c2ccccc2)n(-c2ccccc2)c1=O`: the viability is 103%.

As to `Cc1cc2oc(C(=O)Nc3c(C)n(C)n(-c4ccccc4)c3=O)c(C)c2cc1Cl`, the viability is 85%.

As to `C=CCNC(=O)c1ccccc1NC(=O)c1ccc(Cl)c(S(=O)(=O)Nc2cccc(C)c2C)c1`, the viability was 55.4%.

On to `Cc1ccc(C(CC(=O)O)Nc2nc(N3CCCCC3)nc(N3CCCCC3)n2)cc1` (stereo not drawn), for which the viability was 99.5%.

Regarding `Cc1cc(Cl)ccc1NC(=S)N1CCC(C(N)=O)(N2CCCCC2)CC1`, the viability was 88.6%.

Turning to `O=C(Nc1cc(C(F)(F)F)ccc1Cl)C(=O)N1CCCCC1`, the viability was 91.1%.

In the case of `CC1CCN(c2ccc(C(=O)Nc3nnc(C4CC4)s3)cc2[N+](=O)[O-])CC1`, the viability is 96.1%.

Regarding `COC(=O)Cc1csc(/N=C/c2c(O)n(-c3cccc(C(F)(F)F)c3)c(=O)c3ccccc23)n1`, the viability was 47.7%.

With `Cc1ccc(C(=O)/C=C/Nc2ccc(S(=O)(=O)Nc3onc(C)c3C)cc2)cc1`, the viability is 92.7%.

In the case of `CCOC(=O)/C(N=Nc1cc(C(=O)O)cc(C(=O)O)c1)=C(\O)CCl`, the viability is 101%.

Take `O=C(NCc1ccc2c(c1)OCO2)c1ccc2c(c1)C(=O)N(CC1CCCO1)C2=O` (stereo not drawn): the viability is 1.19% (active).

In the case of `c1ccc2c(c1)C(=NC1CCCCC1)NC2=NC1CCCCC1`, the viability is 1.88% (active).

As to `NS(=O)(=O)c1ccc(CCNC(=S)Nc2ccc(S(N)(=O)=O)cc2)cc1`, the viability was 96.8%.

In the case of `CCCCc1nc(NCCN)c(C#N)c2c1CSC(C)(C)C2`, the viability is 2.15% (active).

For `CCOCCCNC(=O)C(=O)NCCCOCC`, the viability was 102%.

Turning to `Cc1cc(C)c2nc3nc(C)cc(C)c3c(N)c2c1`, the viability was 2.26% (active).

Consider `CCCCCNC(=O)c1cccnc1SCC(=O)Nc1ccccc1OC`, for which the viability is 91.1%.

On to `CC(=O)c1cc(-c2ccccc2)n(CCC(=O)NC2CCCCCC2)c1C`, for which the viability was 74.8%.

Take `COc1cccc(/C=N\NC(=O)C2=NNC(=O)C2C)c1O` (stereo not drawn): the viability is 48.4%.

In the case of `CC(C[N+](C)(C)C)OC(N)=O` (stereo not drawn), the viability was 1.03% (active).

As to `N#C/C(=C(/O)COC(=O)COc1ccc(Cl)cc1)c1nc2ccccc2[nH]1`, the viability is 5.27%.

As for `COc1ccc2nc(Nc3nc4cc5c(cc4s3)OCCO5)sc2c1`, the viability was 94.9%.

In the case of `CCOc1ccc2nc(Cl)c(C3CC(c4ccccc4)=NN3C(=O)c3cccs3)cc2c1` (stereo not drawn), the viability was 1.17% (active).

For the compound `O=C(c1cccc2ccccc12)N1CCN(c2ccccc2F)CC1`, the viability was 90.8%.

For the compound `O=C1NC(c2ccccc2)CCC1(Cl)Cl` (stereo not drawn), the viability is 95.3%.

For `COc1cccc(N(C(=O)C2COc3ccccc3O2)C(C(=O)NC2CCCCC2)c2ccc(O)cc2)c1` (stereo not drawn), the viability is 56.8%.

Consider `COc1ccc(CCC(=O)OCC(=O)Nc2ccc(C)c(S(=O)(=O)N(C)C)c2)cc1`, for which the viability is 96.3%.

Take `CCCc1cc(-c2nc(-c3ccc(C)cc3)cs2)ccn1`: the viability is 26.2%.

On to `Cc1ccc(/C=C/C(=O)Nc2cc(S(=O)(=O)N3CCCCCC3)ccc2OCC(F)(F)F)o1`, for which the viability is 75.3%.

As for `COc1ccccc1C(=O)Nc1ccc(OCc2nnc3c4ccccc4c(C)nn23)cc1`, the viability is 101%.

For `Cc1cccc(C)c1Nc1nnc(SCC(=O)Nc2sccc2C#N)s1`, the viability is 92.1%.

Take `CSCCC(NC(=O)COc1ccccc1)C(=O)Nc1ccc(C)cc1` (stereo not drawn): the viability is 96.1%.

Take `COc1cccc(NC(=O)c2ccc(Cn3cc([N+](=O)[O-])cn3)o2)c1`: the viability was 86.8%.

Regarding `CCOc1cc(/C=N/NC(=O)OC)ccc1OCCSc1ccc(Cl)cc1`, the viability is 93.7%.

`CC(C)(C)c1ccc(C(=O)CSc2ncn[nH]2)cc1`: the viability was 94.8%.

Take `Cc1ccc(-n2nc(C)c(/C=N/NC(=O)c3cccs3)c2Cl)cc1`: the viability was 55.5%.

On to `CCC(CC)C(=O)N1CC(=O)Nc2ccc(Br)cc2C1c1ccccc1` (stereo not drawn), for which the viability is 71.6%.

`O=C(CN1C(=O)C2C3CCC(C3)C2C1=O)Oc1ccc2ccccc2c1` (stereo not drawn): the viability is 86%.

For the compound `CCn1cc(/C=C2/SC(=S)NC2=O)c(C)n1`, the viability was 103%.

As to `O=[N+]([O-])c1ccc(C=Nc2ccc(Cl)cc2Cl)s1`, the viability is 2.41% (active).

Consider `COc1cccc2cc(C(=O)N(C)C)c(=O)oc12`, for which the viability was 1.64% (active).

On to `COC(=O)c1ccc(C(=O)OC)c(NC(=S)N2CCN(c3cc(Cl)ccc3C)CC2)c1`, for which the viability was 90.3%.

As to `COc1ccc(CC(=O)Nc2ccc(C(=O)NC(C)(C)C)cc2)cc1`, the viability is 92.4%.

Turning to `COc1ccccc1N1CCN(C(=O)CN(Cc2ccc(Cl)cc2)S(C)(=O)=O)CC1`, the viability was 68.5%.

Consider `CCC1CCc2c(sc(NC(C)=O)c2C#N)C1` (stereo not drawn), for which the viability was 95.5%.

For `N#CCSc1nc2ccccc2c(=O)n1-c1ccccc1`, the viability is 90.5%.

As for `CCOC(=O)CN(Cc1ccc(OC)c(OC)c1)S(=O)(=O)c1ccc(OC)cc1`, the viability is 96.9%.

With `COc1ccc(CC(=O)Nc2ccc(-c3nnc(-c4ccc(C)cc4)o3)cc2)cc1`, the viability is 2.56% (active).

Turning to `C/C(O)=C\c1nc(=O)c2c(C)cc(C)nc2n1-c1ccccc1`, the viability is 2.19% (active).

Take `O=C(c1cccs1)N1CCN(Cc2ccc3c(c2)OCO3)CC1`: the viability was 94.4%.

Turning to `CNc1nc(Nc2ccc(C)c(Cl)c2)nc(N)c1[N+](=O)[O-]`, the viability was 2.94% (active).

For `CCCOc1ccc(C(=O)C(CCC(CNCC)C(=O)c2ccc(OCCC)cc2)CNCC)cc1` (stereo not drawn), the viability was 0.64% (active).

With `COC(=O)CN1C(=O)C(O)=C(C(C)=O)C1c1ccc([N+](=O)[O-])cc1` (stereo not drawn), the viability was 96.7%.

Turning to `CCCc1nc2c([nH]1)C(c1cccnc1)C(C#N)=C(N)O2` (stereo not drawn), the viability is 98.7%.

For the compound `CC(C)=C(NC(=O)c1ccccc1)C(=O)N/N=C(\C)c1ccccc1O`, the viability is 88.4%.

For the compound `COc1ccc(O[C@H]2C=C[C@@H](c3ccccc3)O[C@@H]2CO/N=C/C[C@@H]2C=C[C@H](OC(C)=O)[C@@H](COC(C)=O)O2)cc1`, the viability is 85%.

Regarding `O=C(CC1SC(=Nc2ccccc2)N(Cc2ccccn2)C1=O)Nc1cccc(Cl)c1` (stereo not drawn), the viability is 76.2%.

Consider `CCn1c(/C=N/NC(=O)c2ccc(OC)cc2)nc2ccccc21`, for which the viability was 14.3%.

Regarding `O=C(/C=C/Sc1ncn[nH]1)c1ccc(Cl)cc1`, the viability was 2.52% (active).

As for `CCOC(=O)C1=C(C)N=c2s/c(=C\C(=O)OC)c(=O)n2C1c1ccc(OC)cc1` (stereo not drawn), the viability is 95.2%.

As a reminder, the viability is a read-out of living cells in per cent, often relative to untreated cells.
